Experimental findings from PubChem BioAssay are described below.

Assay [1] concerns XIP peptide (Xip251-270) binding. Put plainly: small-molecule binders of XIP peptide, primary screen, biochemical, small-molecule microarray, fluorescence 635/667 nm, 0.1 µg/mL protein (AID 1182). The conditions noted are these: fluorescent protein binding, 635 nm, higher = more signal, called active from +8 up or from −8 down.
The subject of a further assay is XIP peptide (Xip251-270). Put plainly: small-molecule binders of XIP peptide, primary screen, biochemical, small-molecule microarray, fluorescence 635/667 nm, 0.5 µg/mL protein (AID 1183). The conditions noted are these: small-molecule microarray binding, fluorescence 635 nm; higher = more signal.
Assay [2] can be described thus: Plasmodium falciparum growth inhibition, primary screen, strain 3D7, DAPI fluorescence, 100 nL (AID 1184).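 Note: parasites grown inside human red blood cells in medium with human serum.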 The note with it: P. falciparum 3D7 growth, 3 d, higher = more signal.
In assay [3] the target is Homeobox protein Hox-A13 (Mus musculus) (UniProt Q62424). Put plainly: inhibitors of HoxA13-DNA binding, primary screen, biochemical, fluorescence polarization, labeled oligonucleotide (AID 1185). The note with it: 15 min, higher = more signal, called active from +8 up or from −8 down. (Polarisation of emitted light reports the rotation of a fluorescent probe.)
The nature of assay [4]: inhibitors of hydroxyurea-induced Chk1 phosphorylation, primary screen, imaging, HeLa, phospho-Chk1 antibody, percent positive cells (AID 1186). The note with it: hydroxyurea-induced phospho-Chk1 immunofluorescence imaging, higher = more signal.
Assay [5] can be described thus: inhibitors of hydroxyurea-induced Chk1 phosphorylation, primary screen, imaging, HeLa, phospho-Chk1 nuclear intensity (AID 1187). The conditions noted are these: hydroxyurea-induced phospho-Chk1 immunofluorescence imaging, higher = more signal.

Active and inactive are the calls of the source. Unless noted, the rule behind the calls is not given here.

Sequence of Homeobox protein Hox-A13 (Mus musculus) (Q62424 whole entry, looked up): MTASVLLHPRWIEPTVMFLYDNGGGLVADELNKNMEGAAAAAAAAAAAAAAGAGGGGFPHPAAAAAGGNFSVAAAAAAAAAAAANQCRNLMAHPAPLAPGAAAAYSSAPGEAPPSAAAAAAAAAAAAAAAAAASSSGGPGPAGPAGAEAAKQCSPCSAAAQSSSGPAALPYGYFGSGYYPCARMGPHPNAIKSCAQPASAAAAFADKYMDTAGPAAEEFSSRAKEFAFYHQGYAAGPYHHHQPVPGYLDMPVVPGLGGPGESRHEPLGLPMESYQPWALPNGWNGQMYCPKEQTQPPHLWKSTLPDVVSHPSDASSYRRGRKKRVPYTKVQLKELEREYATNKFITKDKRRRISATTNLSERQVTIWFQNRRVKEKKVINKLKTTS

As for `CC1CC/C=C\[C@H]2OC34C=CCN(Cn5nnc6ccccc65)C(=O)[C@H]3N(CCCCCO)C(=O)[C@@H]4C2C(=O)O1` (stereo partly specified), the composite z-score was -0.369 (inactive) in assay [1] and -0.745 in the assay with XIP peptide (Xip251-270). Also, the z-score is -0.585 in assay [2], -3.77 (inactive) in assay [3], -0.749 (inactive) in assay [4] and -0.2 (inactive) in assay [5].
Regarding `O=C1OCCC/C=C\[C@H]2OC34C=CCN(c5ccc6ccccc6c5)C(=O)[C@H]3N(CCCCCO)C(=O)[C@@H]4C12` (stereo partly specified), the composite z-score is 0.0867 (inactive) in assay [1] and 0.0861 with XIP peptide (Xip251-270). For the same compound, the z-score in assay [2] is 1.73; in assay [3] it was -4.94 (inactive); in assay [4] it was 0.715 (inactive); in assay [5], -0.0708 (inactive).
On to `CCCCN1CC=CC23O[C@@H]4C=CCCOC(=O)C4[C@H]2C(=O)N(CCCCCO)[C@@H]3C1=O` (stereo partly specified), for which the composite z-score is -0.17 (inactive) in assay [1] and 0.779 with XIP peptide (Xip251-270). Besides, the z-score in assay [2] was 0.474; in assay [3], -4.72 (inactive); in assay [4], -2.17 (inactive); in assay [5], -1.9 (inactive).
On to `CCOC(=O)C1=CC[C@@H](c2ccc(C(F)(F)F)cc2)N(S(=O)(=O)c2ccc(C)cc2)[C@H]1c1ccccc1`, for which the composite z-score in assay [1] was 0.544 (inactive); in the assay on XIP peptide (Xip251-270), 0.762. Moreover, the z-score in assay [2] was -2.02; in assay [3], 0.759 (inactive); in assay [4], 0.0487 (inactive); in assay [5], -0.516 (inactive).
On to `Cc1ccc(S(=O)(=O)N2C[C@@H](C(=O)O)[C@H](Sc3ccccc3)C[C@H]2c2ccccc2)cc1`, for which the figures for the composite z-score (in assay [1]; in the assay with XIP peptide (Xip251-270)) were 0.117 (inactive) and 0.779, respectively. Further, the z-score is -0.0652 in assay [2], -7 (inactive) in assay [3], 0.442 (inactive) in assay [4] and 0.283 (inactive) in assay [5].
In the case of `CN(C)CCCCCCNC(=O)[C@@H]1C[C@@H]2C(=O)N3CCC[C@H]3C(=O)N2[C@@H]1c1ccc(O)cc1`, the values for the composite z-score (in assay [1]; in the assay with XIP peptide (Xip251-270)) were 2.98 (inactive) and 0.929, respectively. Further, the z-score was 0.199 in assay [2], 0.647 (inactive) in assay [3], -0.849 (inactive) in assay [4] and -0.147 (inactive) in assay [5].
`CN1C(=O)C2C=CC(C(O)C=Cc3ccc([N+](=O)[O-])cc3)N(Nc3ccccc3)C2C1=O` (stereo unspecified): the figures for the composite z-score (in assay [1]; in the assay on XIP peptide (Xip251-270)) were 0.113 (inactive) and 0.612, respectively. Besides, the z-score in assay [2] was 0.431; in assay [3] it was -5.37 (inactive); in assay [4], 0.0831 (inactive); in assay [5] it was -0.733 (inactive).
Consider `O=C(O)[C@H](Cc1ccccc1)n1cc(-c2ccccc2)nn1`, for which the figures for the composite z-score (in assay [1]; in the assay on XIP peptide (Xip251-270)) were -0.152 (inactive) and 0.297, respectively. Moreover, the z-score in assay [2] was 0.0447; in assay [3], -1.17 (inactive); in assay [4], 0.425 (inactive); in assay [5], -0.0072 (inactive).
In the case of `COC(=O)[C@@]1(Cc2ccc(OC)cc2)[C@H]2c3cc(C(=O)N4CCCC4)n(CCSCCO)c3C[C@H]2CN1C(=O)c1ccccc1`, the values for the composite z-score (in assay [1]; in the assay on XIP peptide (Xip251-270)) were 0.0308 (inactive) and 0.826, respectively. In addition, the z-score in assay [2] was -1.44; in assay [3], -5.24 (inactive); in assay [4], 1.35 (inactive); in assay [5], 1.04 (inactive).
With `C=CCOC(=O)[C@H]1[C@@H]2C(=O)O[C@@H](c3ccccc3)[C@@H](c3ccccc3)N2[C@@H](c2ccc(OCCOC(=O)[C@H]3C[C@H]4C(=O)N[C@@H](CCCCN(C)C)C(=O)N4[C@H]3c3cccc(OCCO)c3)cc2)[C@]12C(=O)Nc1ccc(I)cc12`, the composite z-score in assay [1] is 0.718 (inactive); in the assay on XIP peptide (Xip251-270) it was 0.634. Further, the z-score in assay [2] was -0.355; in assay [3], 5.48 (inactive); in assay [4] it was -0.187 (inactive); in assay [5], 0.0593 (inactive).
With `O=C1OCC=C[C@H]2OC34C=CCN(Cn5nnc6ccccc65)C(=O)[C@H]3N(CCCCCO)C(=O)[C@@H]4[C@@H]12` (stereo partly specified), the results for the composite z-score (in assay [1]; in the assay on XIP peptide (Xip251-270)) were 0.537 (inactive) and 0.193, respectively. The z-score in assay [2] is -0.133; in assay [3], -3.27 (inactive); in assay [4], -0.288 (inactive); in assay [5], -0.398 (inactive).
Turning to `CC(C)(C)OC(=O)CC[C@]1(C(=O)NCCN2CCOCC2)COC(c2ccc(OCCCO)cc2)=N1`, the composite z-score was 1.16 (inactive) in assay [1] and 0.759 with XIP peptide (Xip251-270). Further, the z-score in assay [2] was 0.51; in assay [3], -3.66 (inactive); in assay [4], -0.131 (inactive); in assay [5], 0.0826 (inactive).
In the case of `O=C1O[C@@H](c2ccccc2)[C@@H](c2ccccc2)N2[C@@H](c3ccccc3OCCO)[C@]3(C(=O)Nc4ccc(C#CC5(O)CCCCCC5)cc43)[C@@H](C(=O)N3CCN(c4ncccn4)CC3)[C@H]12`, the results for the composite z-score (in assay [1]; with XIP peptide (Xip251-270)) were -0.0661 (inactive) and 0.661, respectively. Also, the z-score in assay [2] is -2.17; in assay [3] it was -1.01 (inactive); in assay [4], -0.0019 (inactive); in assay [5] it was 0.451 (inactive).
As for `COC(=O)[C@@]1(Cc2ccccc2)[C@H]2c3cc(C(=O)N4CCCC4)n(Cc4c(CO)[nH]cc(C)c4=O)c3C[C@H]2CN1C(=O)c1ccccc1`, the composite z-score in assay [1] is -0.528 (inactive); in the assay on XIP peptide (Xip251-270), 0.704. Further, the z-score was -1.46 in assay [2], -5.81 (inactive) in assay [3], 0.754 (inactive) in assay [4] and 0.672 (inactive) in assay [5].
As for `CC(=CC1CCCCC1)[C@@H](NC(=O)c1cccnc1)c1ccc(-c2ccccc2)cc1`, the composite z-score is -0.486 (inactive) in assay [1] and -0.434 with XIP peptide (Xip251-270). The z-score in assay [2] is -0.412; in assay [3], -0.427 (inactive); in assay [4] it was 1.6 (inactive); in assay [5], -0.72 (inactive).
`CC(C)[Si](C#C[Si](C(C)C)(C(C)C)C(C)C)(O[C@H](C)c1cn(Cc2ccccc2)nn1)C(C)C`: the composite z-score was -0.0845 (inactive) in assay [1] and 0.0972 in the assay with XIP peptide (Xip251-270). In addition, the z-score in assay [2] was 1.59; in assay [3], -0.236 (inactive); in assay [4], -0.175 (inactive); in assay [5] it was -0.288 (inactive).
